An excerpt weighted towards active compounds, which were near 7.3% of everything screened.
Vaccinia mCherry: qHTS for Stage-Specific Inhibitors of Vaccinia Orthopoxvirus: mCherry Reporter Primary qHTS | Potency, µM (top dose mostly 36.5 µM), for the others: at the top dose activity change, negative = inhibition, hits mostly inhibitors | 0.63% of 310,000 active | Vaccinia virus mCherry reporter infection, fluorescence | AID 720579, 2013; calls by dose curve; tested in A549 cells; note: potency is the fitted concentration of half-maximal effect; nearly all actives have a fitted effect of over 35% in size
HCV inhibitor: qHTS Assay for Inhibitors of Hepatitis C Virus (HCV); Huh7.5.1 HCVcc-Cre infection, luciferase reporter, 44 h; Potency, µM (titrated, usually from 41.8 µM), without a hit: top-dose activity change, negative = inhibition, hits mostly inhibitors; 3.4% of 340,000 active; AID 651820, 2012; active = well fitted inhibition curve with a large enough effect; inconclusive = small, poorly fitted or top-dose-only effect, or another doubt; inactive = no such curve, though single readings can be large or run the other way; note: potency is the fitted concentration of half-maximal effect
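Whole-lifecycle infectious HCVcc-Cre system; cells 1,000/well, compound then virus (~0.5 moi) added 4 h after plating, 44 h culture. Luciferase read 15 sec following 15 min substrate incubation, room temp.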
HCMV antiviral: qHTS Assay for inhibitors of the human cytomegalovirus (HCMV); HFF cells, HCMV-luciferase reporter, 72 h; active compounds read low; activity change, negative = inhibition, % at 57.5 µM; 4.5% of 410,000 active; AID 1259415, 2018; in the data active = activity change below about -60%; inconclusive = no clear call, values can overlap the other calls; inactive = above about -39%
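Screen run at 2 compound doses on HFFs infected with reporter HCMV, MOI 1 PFU/cell. Luciferase activity from cell lysates at 72 h post infection gave inhibition relative to buffer-only and Salinomycin wells.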
FMDV antiviral: High Throughput Screening for Foot and Mouth Disease Virus Antivirals | FMDV antiviral cell-based qHTS | 1.2% of 410,000 active | Potency, µM (titrated, usually from 57.9 µM), for the others: at the top dose activity change, negative = inhibition, actives largely listed as inhibitors; calls by dose curve; tested in HEK293T cells; note: read-out not given here; potency is the fitted concentration of half-maximal effect; nearly all actives have a fitted effect of over 45% in size
VACV Venus inh: qHTS for Stage-Specific Inhibitors of Vaccinia Orthopoxvirus: Venus Reporter Primary qHTS; Vaccinia virus Venus reporter expression, fluorescence; Potency, µM (doses to about 36.5 µM), for inactives: at the highest dose activity change, negative = inhibition, usual class: inhibitors; 0.46% of 330,000 active; AID 720580, 2013; calls by dose curve; tested in A549 cells; note: potency is the fitted concentration of half-maximal effect; nearly all actives have a fitted effect of over 30% in size
* hit, by the source's call; i = inactive; ? = inconclusive; · = no result given; [ ] = dose if it differs, or a comment. % is set by controls: 0 for no effect and ±100 for the full control effect.

SMILES	Vaccinia mCherry	HCV inhibitor	HCMV antiviral	FMDV antiviral	VACV Venus inh
O=C(CCS(=O)(=O)c1nc(-c2cccs2)cc(C(F)(F)F)n1)Nc1ccc(F)c(Cl)c1	-23%[7.34 µM]	·	-99*	35µM*	-16%[7.34 µM]
N/C(Cc1ccc([N+](=O)[O-])cc1)=N\OC(=O)COc1cccc2ccccc12	·	5%	14	-14%	·
O=C(Nc1ccc(N2CCOCC2)c(Cl)c1)c1ccc(Br)o1	-26%	10µM*	29	-7%	-17%
CCOc1ccc(C(=O)NC(=S)Nc2ccccc2N2CCC(C)CC2)cc1[N+](=O)[O-]	·	?	-97*	?	-9%
Cc1csc(CN(C)C(=O)CC2C(=O)NCCN2Cc2ccc(F)cc2Cl)n1 (stereo unspecified)	·	1%	-32	-9%	·
NC(=S)NN=C1c2cc(Cl)ccc2-c2c1cc(Cl)cc2[N+](=O)[O-]	-16%	?	·	20µM*	-17%
NC(N)=NN=C1CCC(c2ccccc2)CC1 (stereo unspecified)	-27%	-5%	-19	7.1µM*	-6%
c1ccc(-n2cnc3ccccc32)cc1	·	-1%	-93*	22%	·
CCCN(C(=O)CCl)C1=CCCCC1	-19%	13µM*	-100*	?	-11%
O=C(NCCc1ccccc1)c1ccc(CSc2nc3cccnc3n2Cc2ccccc2)cc1	-22%	·	-3	-24%	-11%
Cc1ccc(OCCCN2CCC(C(O)(c3ccccc3)c3ccccc3)CC2)cc1	?	·	-18	-27%	?
CCS(=O)(=O)c1ccc2oc(Nc3ccc(C(C)(C)C)cc3)nc2c1	-8%	?	-14	?	-16%
Fc1ccc(C2=CSC3=NCCN23)cc1	13%	7%	10	-2%	6%
Brc1ccc(-c2csc3ncnc(-n4nnc5ccccc54)c23)cc1	-11%	?	-68*	?	-23%
Cc1ccc(C)c(Cn2c(=O)n(Cc3ccco3)c(=O)c3oc4ccccc4c32)c1	-5%	·	-15	-1%	-14%
N/C(=N\OC(=O)c1cc(Cl)ccc1Cl)c1ccccn1	·	11µM*	-15	-15%	·
COc1ccc2[nH]cc(CCNc3nc(-c4cccnc4)nc4ccccc34)c2c1	·	·	·	-7%	·
O=C(c1cccc(S(=O)(=O)N2CCc3ccccc32)c1)N1CCCC(C(F)(F)F)C1 (stereo unspecified)	-8%	11µM*	?	-24%	-2%
O=C1CC(=O)OC(c2ccc([N+](=O)[O-])cc2)O1	13µM*	·	·	10µM*	13µM*
O=C(CSc1nnc(-c2ccncc2)n1Cc1ccco1)Nc1ccccc1Cl	i	-14%	2	-8%	-14%
CC(C)(C)n1nc(C2CC2)c(Br)c1NC(=O)c1ccccc1Cl	·	·	-20	·	·
O=C(Nc1ccccc1)c1cccc(C(F)(F)F)c1	4%	22%	-34	6%	-11%
Cc1nc(N2CCN(S(=O)(=O)c3ccccc3C#N)CC2)c2c(-c3cccs3)csc2n1	·	10µM*	-38	?	·
Cc1cc(NN=Cc2ccccn2)nc2ccccc12	·	·	-100*	·	·
CCOc1ccc(S(=O)(=O)NCc2cccn2Cc2cccc(C)c2)cc1	-16%	·	5	21%	-6%
SMILES	Vaccinia mCherry	HCV inhibitor	HCMV antiviral	FMDV antiviral	VACV Venus inh
Cc1ccc2[nH]c(=O)c(C(c3nnnn3Cc3ccccc3)N3CCc4ccccc43)cc2c1 (stereo unspecified)	·	32µM*	8	-10%	·
COc1ccc(NC(=O)c2cccc(S(=O)(=O)N(C)c3ccccc3)c2)cn1	-25%	?	-75*	35µM*	-14%
Cc1ccnc(NC(=O)C2COc3ccccc3O2)c1 (stereo unspecified)	i	0%	-75*	63%	-11%
CNC(=O)COC(=O)c1cc(=O)[nH]c2ccccc12	·	19%	-30	21%	·
O=S(=O)(c1cc(F)ccc1F)N1CCN(c2ccccn2)CC1	·	6%	-8	-20%	·
COC(=O)[C@@H]1C[C@@H](NC(=O)c2ccc(C(F)(F)F)cc2)CN1Cc1cccc(O)c1	-2%	·	·	10%	1%
COC(=O)[C@]12CCCCC=C1N(Cc1ccc3c(c1)OCO3)C(=O)[C@H](CC(=O)NCc1cccc3ccccc13)C2	?	·	-61*	-11%	?
CCN(CC(=O)Nc1cccc(OC)c1)c1ncnc2sc(C)c(C)c12	-17%	?	-74*	20µM*	-22%
CCOc1ccccc1NC(=O)Nc1cc2c(cc1N1CCCCC1)n(CC)c(=O)n2CC	-15%	·	-62*	0%	-21%
COc1ccc(CNC(=O)CSc2nnc3c(n2)[nH]c2ccc(F)cc23)cc1	21%	-7%	-71*	-10%	3%
Cc1ccc(NC(=O)CNc2ccc(Cl)c(Cl)c2)cc1S(=O)(=O)N(C)C	?	6.3µM*	-72*	?	?
O=C1c2ccccc2C(=O)N1c1cccc(O)c1	-9%	·	·	·	-21%
COc1cc(Nc2cc3c(cn2)nc(Cc2ccccc2)n3C)cc(OC)c1OC	·	·	31	·	·
Cc1nn(-c2ccc(F)cc2)c(-n2cccc2)c1C(=O)NCCCN1CCN(c2cccc(Cl)c2)CC1	?	·	-33	?	?
CN(C)CCCN(Cc1ccccc1)C(=S)Nc1ccc(SC(F)F)cc1	·	?	?	-4%	·
Cc1ccc(CSC2=Nc3ccccc3C3=NC(CCC(=O)NCCc4ccccc4)C(=O)N23)cc1 (stereo unspecified)	-22%	·	-90*	?	-16%
Cc1nc(-c2cccc(NC(=O)C(C)Oc3ccccc3)c2)cs1 (stereo unspecified)	0%	?	-36	-5%	-18%
Fc1cnc(N2CCN(c3ccccc3)CC2)nc1N1CCN(c2ccccc2)CC1	i	?	?	20µM*	-9%
CC(=O)c1c(C)[nH]c(C(=O)NC2CCSc3ccccc32)c1C (stereo unspecified)	-2%	?	?	-21%	-29%
Cc1ccc(Cc2c(C)c(C#N)c3[nH]c4ccccc4n3c2=O)cc1	·	11µM*	-33	?	·
Cc1nc2ccccc2c2c(N)c3ccccc3n12	4%	-29%	-63*	-21%	-3%
COc1cccc(NC(=O)COc2ccccc2C(=O)Nc2ccccc2)c1	-2%	·	·	·	-19%
COc1cccc(Cn2c(=O)c(-c3ccccc3)nc3cnc(N4CCNCC4)nc32)c1	·	·	·	-1%	·
COc1ccc(-c2ccc3[nH]c4c(c3c2)CCN2C(=O)[C@@H]([C@H](C)O)[C@@H](N(C)C(=O)Nc3ccccc3)C[C@@H]42)cc1	-19%	·	4	-6%	-27%
CC(=O)Nc1ccc(NC2=C/C(=N/S(=O)(=O)c3cccs3)c3ccccc3C2=O)cc1	?	?	-101*	?	11µM*
